The values that follow come from PubChem BioAssay (NCI).

Structures are written as SMILES. The panel holds about 79,000 compounds, 15% with a hit somewhere; the sample as a whole holds those more often. Activity calls are given as the source filed them. Rule as the data show it: active = growth inhibition above about 70%; inactive = the rest.

A short description of the experiment: NCI Yeast Anticancer Drug Screen. Data for the rad50 strain (AID 155).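 Also: 0% = growth of vehicle-only cultures of the same strain.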 As to conditions: S. cerevisiae rad50 strain growth inhibition; at 50.0 µM; active compounds read high. The gist of the method: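 A DNA repair-deficient yeast mutant serves as the test organism; compound-induced growth inhibition is calculated against vehicle-treated cells.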
On to `Nc1nnc2cc(Br)ccc2n1`, for which the growth inhibition was -6% (inactive). As to `NNC(=O)C1CC1`, the growth inhibition is 0.5% (inactive).

Consider `Cc1cccc(C)c1NC(=O)Nc1cccc(C(F)(F)F)c1`, for which the growth inhibition is -16.4% (inactive). On to `CC1=CC(C)(C)NC(=S)N1c1cccc2c(S(=O)(=O)O)cccc12`, for which the growth inhibition is 5.05% (inactive). The value for `CNC(=O)N(C)C(=O)c1ccncc1C(=O)N(C(=O)NC1CCCCC1)C1CCCCC1` was 32.6% (inactive); that for `C[N+](C)(C)/N=C1\CC2CCC1C2` (configuration not stated) was 18.3% (inactive). For `O=C(O)CCC(=O)Nc1cc(C(F)(F)F)ccc1Cl`, the growth inhibition is 24.1% (inactive).

As for `COc1cc(/C=C(\OC(C)=O)c2ccc3c(c2)OCO3)cc(OC)c1OC`, the growth inhibition was -5% (inactive). `Cc1ccnc2ccccc12`: the growth inhibition is 0.15% (inactive).

Turning to `CCOc1ccc2nc(NC(=O)C(=O)C(C#N)CC(C)(C)C=O)sc2c1` (configuration not stated), the growth inhibition was -13.8% (inactive).

As to `COc1ccc(OC)c2cc3c(cc12)C(=O)C(C)=C(C)C3=O`, the growth inhibition was 6.15% (inactive). In the case of `CCCCCCCCCCCCCCCC(=O)OCC1OC(n2ccc(N)nc2=O)C(O)C1O` (configuration not stated), the growth inhibition is -1.2% (inactive).

With `CC(=O)OC1CCC2(C)C3=CCC4(C)C(C(C)=O)=CCC4C3CCC2C1` (configuration not stated), the growth inhibition is -27.9% (inactive). In the case of `CCCCC[N+](CCCCC)(CCCCC)CCCCC` it was -10.8% (inactive); in that of `COC(=O)c1nc(=S)[nH]c(C(=O)OC)c1C(=O)c1ccccc1O`, 21.9% (inactive); in that of `COC(=O)[C@@H]1CON(Cc2ccccc2)C1CC1(C)OCCO1` (some centres not stated), 0.85% (inactive). The value for `COc1ccc(C2=C(C#N)C(=C(C#N)C#N)NC(N)=C2C#N)cc1` was -11.1% (inactive).
